# Shown are actives, neighbours in structure and some others; about 1.9% of the full set was active somewhere.
# Pin1 inh: human Pin1 inhibition | Q13526 | Pin1 FP peptide displacement, HiFluor488, 10 min | Potency, µM (highest dose often 115 µM), for inactives: top-dose activity, negative = inhibition, actives largely listed as inhibitors | 390,000 tested, 0.009% active | AID 504891; active means well fitted inhibition curve with a large enough effect in the polarisation, with a control signal flat, not every such curve was filed as active; inconclusive means small, poorly fitted or top-dose-only effect, or effect the other way, or a change in a side signal; inactive means no such curve, though single readings can be large or run the other way; the % refers to the polarisation; further: potency means the concentration at half of the fitted maximal effect; on the % scale 0 is the no-effect control and ±100 the full control effect
# Integrin act MD: integrin-mediated muscular dystrophy alleviation activation | Potency, µM (top dose mostly 38.3 µM), inactives show top-dose activation, hits mostly activators | 350,000 tested, 0.064% active | AID 624291 | alpha7betagal myoblasts, beta-gal FDG fluorescence, 48 h;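 further: potency means the concentration at half of the fitted maximal effect; 100% = response of the positive control SU9516; nearly all actives have a fitted effect of over 60% in size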
#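 Alpha7betagal+/- myoblasts (passage 13) were plated 16-24 hr, then exposed to compounds (1:260 dilution of DMSO stock) for 48 hours at 37C. After MPER lysis, β-galactosidase reporter activity was read as FDG fluorescence (ex 480/em 540) after 30 minutes.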
# IL2 activator: activates IL-2 in a cell-based reporter assay. IL-2 activation reporter assay, cell-based qHTS; stimulated with anti-CD3/CD4/CD28 beads; in transgenic mouse T cells. AID 652025. activation, % (series mostly up to about 46 µM). 360,000 tested, 0.065% active; in the data active means activation above about 50%; inconclusive means mostly about 30% to 49%; further: 0% is about no effect
#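 Using fluorescent plate cytometry, EGFP and DsRed are detected in transgenic mouse T cells stimulated 18 h at 37 degrees C with antibody-coated beads after 60 min compound pretreatment.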
# USP2a block: blocks human ubiquitin-specific protease USP2a. Potency, µM (doses to about 38.3 µM), inactives show top-dose activity change, negative = inhibition, most hits filed as inhibitors. AID 463254. O75604. 330,000 tested, 0.01% active. USP2 core, Ub-CHOP2 coupled fluorogenic reporter, 485/531;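 further: potency means the concentration at half of the fitted maximal effect; plate controls were DMSO wells for no effect and full inhibition by NEM control for full effect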
#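 Cell-free coupled assay: 10nM USP2 core preincubated 30min RT with compound in Tris-HCl pH 8.0/CaCl2/CHAPS buffer, then 25nM Ub-CHOP2 and 25nM reporter substrate; fluorescence (Ex 485/Em 531) read after 60min RT, normalized to NEM inhibition, concentration-response curves fitted.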
# PKM2 act: activators of human pyruvate kinase M2 | P14618 | purified PKM2, Kinase-Glo ATP luminescence, activation; response scale: 0% is enzyme alone, no compound | Potency, µM (series often up to 57.5 µM), inactives show at the highest dose activation, usual class: activators | 260,000 tested, 0.34% active | AID 1631; further: potency means the concentration at half of the fitted maximal effect; on the % scale 0 is the no-effect control and ±100 the full control effect; nearly all actives have a fitted effect of over 55% in size
#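 ATP formation by purified human PK-M2, quantified via coupled luciferase luminescence after 1 h at room temperature with 0.1 mM ADP and 0.5 mM PEP final.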
# ClpP mod: qHTS Assay for Activators of ClpP. purified B. subtilis ClpP, FRET peptide cleavage, 20 min. Potency, µM (titrated, usually from 57.5 µM), for inactives: at the top dose activity change, negative = active. 340,000 tested, 1.9% active. AID 651965, 2013; active means well fitted falling curve with a large enough effect; inconclusive means small, poorly fitted or top-dose-only effect; inactive means no such curve, though single readings can be large or run the other way; further: potency means the concentration at half of the fitted maximal effect; the source files actives as falling curves though it sought activators and does not explain the sign; nearly all actives have a fitted effect of over 65% in size
#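 Buffer: 100 mM Tris/HCl pH8, 100 mM KCl, 0.05% low protease BSA, 2.5% glycerol, 0.01% Tween-20. ClpP 10 microg/mL final; 20 min RT; delta FRET normalized to ADEP and DMSO controls.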
# Starred values were filed as active, the others as inactive; ? = inconclusive; nt = no result given; [ ] = another dose, or the depositor's remark. Unless noted, the call rests on the fitted dose curve; in most records, active means well fitted curve in the direction sought with a large enough effect; inconclusive means small, poorly fitted or top-dose-only effect, or another doubt; inactive means no such curve, though single readings can be large; an effect the other way counts as inactive or inconclusive.
SMILES,Pin1 inh,Integrin act MD,IL2 activator,USP2a block,PKM2 act,ClpP mod
O=C(Cn1cnc2ccccc2c1=O)N1CCN(Cc2ccc3c(c2)OCO3)CC1,1%,4%,0,4%,3%,2%
CCOC(=O)c1[nH]c2cc3c(cc2c1NC(=O)CN1CCN(CCO)CC1)OCO3,-3%,-3%,0,-1%,-4%,25µM*
Nc1nonc1-n1nnc(C(=O)N/N=C/c2ccc(Br)cc2)c1-c1ccc2c(c1)OCO2,2%,?,4,-2%,nt,25µM*
CCCCn1c(N)c(N(CCOC)C(=O)c2ccc(Cl)c(S(=O)(=O)N3CCCCC3)c2)c(=O)[nH]c1=O,10%,-9%,-1,0%,nt,32µM*
COc1ccc(C2Nc3ccccc3C(=O)N2Cc2ccco2)cc1 (stereo not given),-5%,nt,nt,nt,nt,4%
CN1CCN(C2=C(Cl)C(=O)c3ccccc3C2=O)CC1,67µM*,-6%,-3,nt,nt,98%
O=c1[nH]c2ccccc2c(=O)c2ccccc12,nt,-7%,-2,nt,nt,-3%
COc1ccc(S(=O)(=O)n2ccc(-c3cnc(-c4ccccc4)s3)n2)cc1,13%,-19%,-2,0%,-4%,28µM*
COc1ccccc1C(=O)Nc1ccc(S(=O)(=O)Nc2cc(C)on2)cc1,-3%,6%,1,0%,3%,25µM*
Cc1cc(C)c(C#N)c(N2CCSCC2)n1,-14%,-16%,0,-4%,-2%,35µM*
CCCS(=O)(=O)Nc1c(C(=O)OC)[nH]c2ccccc12,54%,26%,0,4%,5%,-14%
CC(C)(C)NC(=O)COC(=O)CNC(=O)C1CCCCC1,-4%,nt,nt,nt,nt,3%
Cc1cc(C)n2nc(NCc3cccc(Br)c3)nc2n1,8%,-14%,-3,3%,-1%,14µM*
CCN(CCO)c1nc(SC)nc2c1sc1nc(-c3ccco3)c3c(c12)CCC3,-3%,-12%,0,-6%,8%,-3%
CC(C)(Oc1ccc(Cl)cc1)C(=O)Nc1ccc2oc(-c3ccncc3)nc2c1,5%,1%,0,3%,2%,28µM*
CCCCn1c(=O)c(Cc2ccccc2)c(O)c2ccccc21,0%,8%,-3,2%,2%,14µM*
CN(C)S(=O)(=O)c1ccc(N2CCCC2)c(C(=O)Nc2nc3c(ccc4ccccc43)s2)c1,16%,31%,-1,1%,-7%,28µM*
Cc1cc2nc(C)c(Cc3ccccc3)c(=O)n2[nH]1,-2%,8%,-1,-1%,5%,14µM*
O=C(CN1CCOCC1)NCc1cc([N+](=O)[O-])ccc1O,-4%,13µM*,0,0%,-1%,2%
Cc1ccsc1C1NC(=O)c2ccccc2N1 (stereo not given),-11%,-9%,1,5%,-1%,16µM*
COc1ccc(CCNC(=O)CC(=O)N/N=C/c2ccc(C(=O)O)cc2)cc1OC,0%,3%,0,-1%,1%,14µM*
COCCn1c(N)c(C(=O)NS(=O)(=O)c2ccc(C)cc2)c(=O)[nH]c1=O,2%,-13%,2,-2%,25µM*,nt
C#CCCCCCCC#CCN(C)C,-3%,-17%,0,2%,5%,32µM*
CCOC(=O)c1c(NC(=O)CSc2ccccc2C(=O)O)sc(C)c1C,?,11%,-1,0%,-3%,16µM*
Cc1cc(NCCN2CCOCC2)n2c(nc3ccccc32)c1C#N,1%,11%,-2,-1%,-5%,3.5µM*
SMILES,Pin1 inh,Integrin act MD,IL2 activator,USP2a block,PKM2 act,ClpP mod
COc1ccc(-c2ccc(C3C4C=CCC(C)C4C(=O)N3Cc3ccccc3)c(F)c2)cc1OC (stereo not given),13%,nt,nt,nt,nt,nt
N#CC1=C(N)C2=CCCC[C@H]2[C@H](c2ccccc2)C1(C#N)C#N,?,-5%,2,3%,19%,23%
O=C(NCc1ccccc1Cl)c1ccc2c(c1)NC(=O)C(CS(=O)(=O)Cc1ccc(Cl)cc1)N2 (stereo not given),?,nt,nt,nt,nt,4%
COc1nc(-c2ccccc2)ccc1-c1noc(-c2cccnc2)n1,13%,15%,3,-7%,-7%,-21%
O=C(Nc1cc(Cl)cc(Cl)c1)c1cnn2c1NC(=C1CC1)C=C2C(F)F,nt,nt,nt,nt,nt,-9%
Cc1ccc(C(c2c(NC(=O)c3ccco3)sc(C)c2C)N2CCOCC2)cc1 (stereo not given),nt,11%,1,nt,nt,-6%
Cc1sc2ccccc2[n+]1CCCCBr,nt,nt,nt,nt,nt,-1%
O=C(Nc1ccc(Br)cn1)c1cnn2c1NC(=C1CC1)C=C2C(F)F,nt,nt,nt,nt,nt,0%
Cc1ccc(CNc2ncnc3ccc(-c4ccc5c(c4)OCO5)cc23)o1,24%,nt,nt,nt,nt,nt
C(=Nc1cnc2ccccc2c1)c1ccnc2ccccc12,nt,nt,nt,nt,nt,4%
CC(C)(C)c1ccc(-c2n[nH]c(=S)n2-c2ccccc2)cc1,2%,11%,0,-3%,8%,8.9µM*
COc1ccc(/C=C/c2ccccn2)cc1,nt,nt,nt,nt,nt,1%
CC(C)(Oc1ccc(Cl)cc1)C(=O)NC1CCCCC1,0%,29%,-1,-1%,nt,20µM*
CC(=O)N1N=C(c2cccc(NS(C)(=O)=O)c2)CC1c1cccs1 (stereo not given),-3%,-7%,0,1%,?,nt
O=C(CSc1nnc2n1CCCN2)c1ccc(Cl)cc1,5%,1%,-2,2%,-1%,14µM*
CCOc1ccccc1-c1nnc2n1N=C(c1cc(OC)ccc1OC)CS2,-3%,nt,nt,nt,nt,nt
Cc1sc2ncn(/N=C/c3cn(-c4ccccc4)nc3-c3ccccc3)c(=O)c2c1C,21%,nt,nt,nt,nt,nt
CCN(CC)CC(=O)c1c(C)n(C)c2ccc(OC)cc12,nt,nt,nt,nt,nt,-10%
Cc1c(P(=S)(c2ccccc2)c2ccccc2)c2ccccc2n1C(=O)NCc1ccc(F)cc1,-2%,nt,nt,nt,nt,nt
COc1ccc(-c2ccc(CCC(=O)O)n2NC(N)=O)cc1,0%,?,-2,16%,0%,3%
Cc1ccc(Nc2nc(CSc3nnc(-c4cccnc4)n3-c3ccccc3C)cs2)cc1,21%,-11%,0,-13%,-26%,28µM*
COc1ccc(-c2cc(C(F)F)n3ncc(C(=O)N4CCN(C)CC4)c3n2)cc1,?,16%,3,1%,-7%,25µM*
CCOC(=S)SCc1cn2ccc(C)cc2n1,3%,-31%,-1,4%,7.9µM*,-9%
CCCCNC(=O)CSc1nc2nc(C)c(Cc3ccccc3C)c(C)n2n1,-2%,nt,nt,nt,nt,-8%
CCCN1CNc2c(c(=O)[nH]c(=S)n2Cc2ccc(OC)c(OC)c2)C1,7%,nt,nt,nt,nt,-2%

# Screening data from PubChem.
